Active and inactive are the calls of the source. Rule for the calls: active = hit-call score of the fitted dose curve at least 0.9, where 1 is the maximum; inactive = score below 0.9.
What was measured:
[1] = read-out: TIMP metallopeptidase inhibitor 1 (TIMP1), TIMP1 (gene 7076); experiment: BSK_hDFCGF_TIMP1: BioMAP Diversity Plus: hDFCGF Assay for TIMP metallopeptidase inhibitor 1 (TIMP1) Biomarker Activity (AID 2283062); settings: primary human foreskin fibroblasts; actives raise or lower the signal
Procedure, shortened: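 Human foreskin fibroblast primary cultures dosed for 24 h; secreted/surface TIMP-1 quantified by ELISA. Bidirectional curve fitting against DMSO baseline; cytotoxicity tracked in parallel cultures by SRB total-protein staining.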

[2] = read-out: Monokine induced gamma interferon (MIG), CXCL9 (gene 4283); experiment: BSK_hDFCGF_MIG: BioMAP Diversity Plus: hDFCGF Assay for Monokine induced gamma interferon (MIG) Biomarker Activity (AID 2283063); settings: primary human foreskin fibroblasts; actives raise or lower the signal
Procedure, shortened: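 MIG/CXCL9 measured by ELISA 24 h after dosing primary human skin fibroblasts. Activity fitted in both directions against DMSO controls. Cytotoxicity was checked in parallel cultures by SRB staining read at 560 nm.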

[3] = read-out: Matrix Metallopeptidase 1 (MMP1), MMP1 (gene 4312); experiment: BSK_hDFCGF_MMP1: BioMAP Diversity Plus: hDFCGF Assay for Matrix Metallopeptidase 1 (MMP1) Biomarker Activity (AID 2283064); settings: primary human foreskin fibroblasts; actives raise or lower the signal
Procedure, shortened: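 ELISA read-out of MMP1 from human foreskin fibroblasts (primary skin cells), 24 h post-dose. Gain or loss of signal was fitted bidirectionally versus DMSO negative control; cytotoxicity was checked by SRB in parallel cultures.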

[4] = read-out: Vascular cell adhesion molecule 1 (VCAM1), VCAM1 (gene 7412); experiment: BSK_hDFCGF_VCAM1: BioMAP Diversity Plus: hDFCGF Assay for Vascular cell adhesion molecule 1 (VCAM1) Biomarker Activity (AID 2283065); settings: primary human foreskin fibroblasts; actives raise or lower the signal;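 for AC50: VCAM-1 protein level quantified by ELISA after 24 h chemical exposure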
Procedure, shortened: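 Human foreskin fibroblast primary cells dosed with chemical, VCAM-1 measured by ELISA at 24 h. Bidirectional curve fitting relative to DMSO as negative control/baseline.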

[5] = read-out: Plasminogen activator inhibitor-1 (PAI1), SERPINE1 (gene 5054); experiment: BSK_hDFCGF_PAI1: BioMAP Diversity Plus: hDFCGF Assay for Plasminogen activator inhibitor-1 (PAI1) Biomarker Activity (AID 2283066); settings: primary human foreskin fibroblasts; actives raise or lower the signal
Procedure, shortened: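 ELISA readout of PAI-1 from primary human skin fibroblast cultures, 24 h after compound addition. Gain or loss of signal was fitted bidirectionally against DMSO baseline.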

[6] = read-out: Intercellular Adhesion Molecule 1 (ICAM1), ICAM1 (gene 3383); experiment: BSK_KF3CT_ICAM1: BioMAP Diversity Plus: KF3CT Assay for Intercellular Adhesion Molecule 1 (ICAM1) Biomarker Activity (AID 2283067); settings: primary human keratinocytes with fibroblasts; actives raise or lower the signal
Procedure, shortened: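 Human keratinocyte–foreskin fibroblast co-culture was treated for 24 h. Cell-surface ICAM-1 was quantified by ELISA, fitted bidirectionally relative to DMSO. Cytotoxicity was checked in parallel cultures by SRB total-protein staining.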

[7] = read-out: Interferon-gamma inducible Protein 10 (IP10), CXCL10 (gene 3627); experiment: BSK_KF3CT_IP10: BioMAP Diversity Plus: KF3CT Assay for Interferon-gamma inducible Protein 10 (IP10) Biomarker Activity (AID 2283068); settings: primary human keratinocytes with fibroblasts; actives raise or lower the signal
Procedure, shortened: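 ELISA read-out of IP-10 after 24 h chemical dosing of human skin primary co-culture (keratinocytes, foreskin fibroblasts). Gain or loss of signal relative to DMSO, bidirectional curve fit.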

[8] = BSK_KF3CT_SRB: Viability Assessment in the BioMAP Diversity Plus: KF3CT Assay (AID 2283069); settings: primary human keratinocytes with fibroblasts;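 note: total protein by sulforhodamine B staining as a cytotoxicity measure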
Procedure, shortened: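 SRB read-out at 560 nm (0.1% stain, TCA-fixed cells) gauges overt cytotoxicity in a human skin keratinocyte–fibroblast co-culture 24 h post-dosing. Signal change was fitted bidirectionally relative to DMSO control.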

[9] = read-out: Interleukin-1 alpha (IL1a), IL1A (gene 3552); experiment: BSK_KF3CT_IL1a: BioMAP Diversity Plus: KF3CT Assay for Interleukin-1 alpha (IL1a) Biomarker Activity (AID 2283070); settings: primary human keratinocytes with fibroblasts; actives raise or lower the signal
Procedure, shortened: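 Primary skin co-culture (keratinocytes, foreskin fibroblasts), 24 h exposure; ELISA for IL-1a; bidirectional curve fit vs DMSO.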

[10] = read-out: TIMP metallopeptidase inhibitor 2 (TIMP2), TIMP2 (gene 7077); experiment: BSK_KF3CT_TIMP2: BioMAP Diversity Plus: KF3CT Assay for TIMP metallopeptidase inhibitor 2 (TIMP2) Biomarker Activity (AID 2283071); settings: primary human keratinocytes with fibroblasts; actives raise or lower the signal
Procedure, shortened: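 ELISA readout of TIMP-2 in keratinocyte plus foreskin fibroblast co-cultures (human skin primary cells), 24 h post-dose. Gain or loss of signal fitted relative to DMSO.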

[11] = read-out: Transforming growth factor beta 1 (TGFb1), TGFB1 (gene 7040); experiment: BSK_KF3CT_TGFb1: BioMAP Diversity Plus: KF3CT Assay for Transforming growth factor beta 1 (TGFb1) Biomarker Activity (AID 2283072); settings: primary human keratinocytes with fibroblasts; actives raise or lower the signal
Procedure, shortened: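 Read-out: ELISA for TGF-b1 in keratinocyte/foreskin fibroblast human skin co-culture, 24 h after dosing; bidirectional curve fit vs DMSO baseline; gain or loss of signal scored.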

[12] = read-out: C-C motif chemokine 2 (Homo sapiens) (UniProt P13500); experiment: BSK_KF3CT_MCP1: BioMAP Diversity Plus: KF3CT Assay for Monocyte Chemoattractant Protein 1 (MCP1/CCL2) Biomarker Activity (AID 2283073); settings: primary human keratinocytes with fibroblasts; actives raise or lower the signal
Procedure, shortened: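 Human keratinocyte–foreskin fibroblast co-culture; MCP-1 measured by ELISA 24 h after dosing. Bidirectional fit vs DMSO; cytotoxicity tracked by SRB total protein in parallel cultures.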

[13] = read-out: Matrix Metallopeptidase 9 (MMP9), MMP9 (gene 4318); experiment: BSK_KF3CT_MMP9: BioMAP Diversity Plus: KF3CT Assay for Matrix Metallopeptidase 9 (MMP9) Biomarker Activity (AID 2283074); settings: primary human keratinocytes with fibroblasts; actives raise or lower the signal;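 for AC50: MMP9 protein level quantified by ELISA in the co-culture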
Procedure, shortened: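 ELISA read-out of MMP-9 at 24 h post-dosing in a co-culture of human skin keratinocytes and foreskin fibroblasts. Gain or loss of signal was fitted in both directions against DMSO.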

[14] = read-out: urokinase plasminogen activator (uPA), PLAU (gene 5328); experiment: BSK_KF3CT_uPA: BioMAP Diversity Plus: KF3CT Assay for urokinase plasminogen activator (uPA) Biomarker Activity (AID 2283075); settings: primary human keratinocytes with fibroblasts; actives raise or lower the signal
Procedure, shortened: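 Skin co-culture (keratinocytes + foreskin fibroblasts), human primary; 24 h post-dose; uPA by ELISA; gain/loss fit vs DMSO baseline.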

[15] = read-out: CD40, CD40 (gene 958); experiment: BSK_LPS_CD40: BioMAP Diversity Plus: LPS Assay for CD40 Biomarker Activity (AID 2283076); settings: primary human HUVEC with PBMC; actives raise or lower the signal
Procedure, shortened: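 HUVEC plus PBMC co-culture stimulated with LPS; CD40 quantified by ELISA 24 h after compound dosing. Fitting was bidirectional relative to DMSO. SRB staining of parallel cultures flagged overt cytotoxicity.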

[16] = read-out: E-selectin (Homo sapiens) (UniProt P16581); experiment: BSK_LPS_Eselectin: BioMAP Diversity Plus: LPS Assay for Eselectin Biomarker Activity (AID 2283077); settings: primary human HUVEC with PBMC; actives raise or lower the signal
Procedure, shortened: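 Human umbilical vein endothelial cells co-cultured with PBMC under LPS stimulation; cell-surface E-selectin measured by ELISA 24 h after dosing. Change in either direction versus DMSO, with SRB total-protein staining in parallel cultures for cytotoxicity.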

[17] = read-out: Interleukin-8 (IL8), CXCL8 (gene 3576); experiment: BSK_LPS_IL8: BioMAP Diversity Plus: LPS Assay for Interleukin-8 (IL8) Biomarker Activity (AID 2283078); settings: primary human HUVEC with PBMC; actives raise or lower the signal
Procedure, shortened: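 Human umbilical vein endothelial cells co-cultured with PBMC, LPS-stimulated, exposed to compound for 24 h. IL-8 quantified by ELISA; fitted in both directions against DMSO, with SRB total-protein staining of parallel cultures for cytotoxicity.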

[18] = BSK_LPS_SRB: Viability Assessment in the BioMAP Diversity Plus: LPS Assay (AID 2283079); settings: primary human HUVEC with PBMC;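 note: total protein by sulforhodamine B absorbance as a cytotoxicity measure; measured one day after compound addition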
Procedure, shortened: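 Co-culture of human umbilical vein endothelial cells and PBMC, read 24 h after dosing. Total protein by 0.1% SRB staining after 10% TCA fixation, absorbance at 560 nm; bidirectional fit against DMSO.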

[19] = read-out: Interleukin-1 alpha (IL1a), IL1A (gene 3552); experiment: BSK_LPS_IL1a: BioMAP Diversity Plus: LPS Assay for Interleukin-1 alpha (IL1a) Biomarker Activity (AID 2283080); settings: primary human HUVEC with PBMC; actives raise or lower the signal
Procedure, shortened: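 Human umbilical vein endothelial cells co-cultured with PBMC and stimulated with LPS; IL-1a measured by ELISA 24 h after dosing. Bidirectional fitting against DMSO; cytotoxicity checked by SRB staining in parallel cultures.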

[20] = read-out: Monocyte Chemoattractant Protein-1 (MCP1), CCL2 (gene 6347); experiment: BSK_LPS_MCP1: BioMAP Diversity Plus: LPS Assay for Monocyte Chemoattractant Protein-1 (MCP1) Biomarker Activity (AID 2283081); settings: primary human HUVEC with PBMC; actives raise or lower the signal;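 for AC50: secreted MCP-1 protein quantified by ELISA in culture supernatant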
Procedure, shortened: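 Human umbilical vein endothelial cells co-cultured with PBMC, LPS-stimulated; secreted MCP-1 measured by ELISA 24 h after compound addition. Bidirectional curve fitting against DMSO baseline; SRB total-protein staining in parallel cultures for cytotoxicity.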

Measured: AC50

Chain of E-selectin (Homo sapiens) (P16581 whole entry, looked up): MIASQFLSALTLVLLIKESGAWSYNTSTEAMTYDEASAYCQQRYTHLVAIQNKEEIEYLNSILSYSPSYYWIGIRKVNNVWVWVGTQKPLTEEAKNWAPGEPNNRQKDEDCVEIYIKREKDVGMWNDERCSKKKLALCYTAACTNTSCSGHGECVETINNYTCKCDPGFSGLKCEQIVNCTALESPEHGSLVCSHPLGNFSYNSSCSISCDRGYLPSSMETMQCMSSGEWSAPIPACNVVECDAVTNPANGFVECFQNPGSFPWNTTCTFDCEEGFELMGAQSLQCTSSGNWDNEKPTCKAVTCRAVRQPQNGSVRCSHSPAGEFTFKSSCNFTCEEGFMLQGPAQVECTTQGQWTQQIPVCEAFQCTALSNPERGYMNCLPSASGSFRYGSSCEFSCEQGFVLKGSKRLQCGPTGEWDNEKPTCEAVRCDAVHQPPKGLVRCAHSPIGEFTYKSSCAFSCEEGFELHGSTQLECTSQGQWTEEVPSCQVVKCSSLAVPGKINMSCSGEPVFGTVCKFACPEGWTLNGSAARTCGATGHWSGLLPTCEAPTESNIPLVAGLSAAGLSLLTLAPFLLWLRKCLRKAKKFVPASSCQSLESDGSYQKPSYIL

CCC(C)c1cc([N+](=O)[O-])cc([N+](=O)[O-])c1OC(=O)OC(C)C (centres undefined)
active: [1] 11.2 µM | [2] 9.32 µM | [3] 11 µM | [4] 7.79 µM | [5] 4.79 µM | [6] 9.58 µM | [7] 5.26 µM | [8] 25.3 µM | [9] 20 µM | [10] 20 µM | [11] 20 µM | [13] 20 µM | [14] 20 µM | [15] 7.3 µM | [16] 15 µM | [17] 29.7 µM | [18] 11.9 µM | [19] 29.5 µM | [20] 14.3 µM
inactive: [12]

Oc1c(Cl)cc(Cl)c(Cl)c1Cc1c(O)c(Cl)cc(Cl)c1Cl
active: [1] 1.94 µM | [2] 3.45 µM | [3] 3.28 µM | [4] 2.22 µM | [5] 0.338 µM | [6] 3.14 µM | [7] 2.4 µM | [8] 5.15 µM | [9] 1.83 µM | [10] 1.79 µM | [11] 2.81 µM | [12] 5.44 µM | [13] 0.74 µM | [14] 2.99 µM | [15] 6.43 µM | [16] 22.8 µM | [17] 15.3 µM | [18] 14.1 µM | [19] 9.2 µM | [20] 32.5 µM

O=CN1CCOCC1
inactive: [1] | [2] | [3] | [4] | [5] | [6] | [7] | [8] | [9] | [10] | [12] | [13] | [14] | [15] | [16] | [17] | [18] | [19] | [20]

— PubChem BioAssay (EPA / NIEHS)
